The values below come from PubChem BioAssay AID2104 (National Center for Advancing Translational Sciences (NCATS), 2010).

Molecules are shown by their SMILES. Results filed as inconclusive are left out. Activity calls are given as the source filed them. Calls come from the whole dose curve.

Sequence of Thyrotropin receptor (Homo sapiens) (P16473 whole entry, looked up): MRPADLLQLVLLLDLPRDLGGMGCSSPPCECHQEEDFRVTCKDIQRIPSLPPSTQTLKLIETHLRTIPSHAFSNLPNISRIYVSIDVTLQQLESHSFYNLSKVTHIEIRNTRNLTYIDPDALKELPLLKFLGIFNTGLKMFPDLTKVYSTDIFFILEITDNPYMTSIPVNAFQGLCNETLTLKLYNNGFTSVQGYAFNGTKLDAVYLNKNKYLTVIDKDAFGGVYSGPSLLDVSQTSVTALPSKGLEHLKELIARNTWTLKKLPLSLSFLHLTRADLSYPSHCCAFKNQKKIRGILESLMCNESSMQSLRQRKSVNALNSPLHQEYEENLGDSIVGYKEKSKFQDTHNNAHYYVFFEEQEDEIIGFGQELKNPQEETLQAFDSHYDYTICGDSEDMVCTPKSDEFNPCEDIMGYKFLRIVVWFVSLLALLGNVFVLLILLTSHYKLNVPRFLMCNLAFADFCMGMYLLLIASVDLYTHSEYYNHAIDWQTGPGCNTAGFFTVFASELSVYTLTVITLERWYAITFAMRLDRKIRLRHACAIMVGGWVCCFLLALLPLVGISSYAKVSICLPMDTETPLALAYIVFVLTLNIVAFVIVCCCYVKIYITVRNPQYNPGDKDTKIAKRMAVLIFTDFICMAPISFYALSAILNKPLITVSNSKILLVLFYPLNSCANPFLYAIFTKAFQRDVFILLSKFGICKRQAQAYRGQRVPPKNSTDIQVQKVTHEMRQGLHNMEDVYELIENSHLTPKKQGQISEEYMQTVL

The test concerns the target Thyrotropin receptor (Homo sapiens) (UniProt P16473). The experiment in a line: Secondary Concentration-Response Assay for Agonists of the Thyroid Stimulating Hormone Receptor: ELISA Activity Detection. The following applies: HEK293-TSHR cells, cAMP ELISA luminescence, 1 h. The source says:
NIH Chemical Genomics Center [NCGC] NIH Molecular Libraries Screening Centers Network [MLSCN] MLSCN Grant: 1 X01 MH080680-01 PI Name: Dr. Marvin Gershengorn, NIH NCGC Assay Overview: Confirmation of Thyroid Stimulating Hormone Receptor Agonists TSH is an alpha/beta heterodimeric glycoprotein hormone secreted from the anterior pituitary gland which belongs to the glycoprotein hormone family. The actions of TSH are mediated by a seven-transmembrane receptor, which upon TSH binding couples preferentially to the G-alpha (s) protein (Gs), resulting in activation of adenylate cyclase and increase in cyclic adenosine 3', 5' monophosphate (cAMP). The TSH receptor (THSR) is mainly expressed in thyroid follicular cells and regulates their growth and function. Recombinant TSH is used to activate TSHR in patients with thyroid cancer receiving thyroid hormone suppression therapy and to screen for residual tumor after surgery, but it is expensive and must be administered intramuscularly. An orally active small molecule TSHR agonist would serve as an invaluable research tool for studying TSHR pharmacology and physiology, and would have multiple advantages in therapeutic settings. However, no selective small molecule agonist of the TSH receptor exists, and no small molecule screen for TSHR agonists has ever been reported. A confirmatory assay of putative TSHR agonists was conducted on a HEK 293 cell line stably expressing the TSHR, using an orthogonal detection technology to measure cAMP stimulation: an ELISA based cAMP competition assay using cAMP-Screen Direct System (Applied Biosystems, Foster City , CA).
NCGC Assay Protocol Summary: HEK 293 cells expressing TSHR were cultured for 24 h before incubation for 1 h in serum-free DMEM containing 1 mM 3-isobutyl-1-methylxanthine (IBMX) (SIGMA) and small molecule ligands in a humidified 5% CO2 incubator at 37C. Following aspiration of the medium, cells were lysed using lysis buffer of the cAMP-Screen DirectTM System (Applied Biosystems). The cAMP content of the cell lysate was determined using the method described in the manufacturer#s protocol. An enzyme substrate with a luminescent enhancer generates glow light emission kinetics. Light signal intensity, which is inversely proportional to the cAMP level in the sample, is measured in a luminometer (Perkin Elmer, 1420 Multilabel, Victor 3) for 3 seconds/well 30 min after substrate addition. Potencies (i.e., EC50) of the ligands were obtained from dose-response curves by data analysis with GraphPad Prism 4 software for Windows.
Turning to `COc1ccc(-c2nc3cccc(O)c3c(=O)n2Cc2ccccc2)cc1COc1ccc(NC(C)=O)cc1`, the Potency was 550 nM (active). On to `COc1ccc(C2NC(=O)c3ccccc3N2)cc1COc1ccc(NC(C)=O)cc1` (stereo unspecified), for which the compound was called inactive.

As for `COc1ccc(C2Nc3ccccc3C(=O)N2Cc2ccccc2)cc1COc1ccc(NC(C)=O)cc1` (stereo unspecified), the Potency is 290 nM (active).

Turning to `COc1ccc(C2Nc3ccc(O)cc3C(=O)N2Cc2ccccc2)cc1COc1ccc(NC(C)=O)cc1` (stereo unspecified), the Potency was 330 nM (active). The same measure, in the same setting: the value for `COc1ccc(C2Nc3cccc(O)c3C(=O)N2Cc2ccccc2)cc1CSc1ccc(NC(C)=O)cc1` (stereo unspecified) was 18 nM (active).

For the compound `COc1ccc(C2Nc3ccccc3C(=O)N2CCO)cc1COc1ccc(NC(C)=O)cc1` (stereo unspecified), the outcome was inactive.

Consider `COc1ccc(-c2nc3ccccc3c(=O)n2Cc2ccco2)cc1COc1ccc(NC(C)=O)cc1`, for which the Potency is 930 nM (active). Consider `COc1ccc(C2Nc3ccccc3C(=O)N2CCCN(C)C)cc1COc1ccc(NC(C)=O)cc1` (stereo unspecified), for which the compound was called inactive. In the case of `COc1ccc(C2Nc3cccc(F)c3C(=O)N2Cc2ccccc2)cc1COc1ccc(NC(C)=O)cc1` (stereo unspecified), the Potency is 280 nM (active). Take `COc1ccc(C2Nc3ccccc3C(=O)N2CCc2ccccc2)cc1COc1ccc(NC(C)=O)cc1` (stereo unspecified): the Potency was 430 nM (active). In the case of `COc1ccc(C2Nc3ccccc3C(=O)N2Cc2ccco2)cc1COc1ccccc1` (stereo unspecified), the call was inactive. Same read-out and setting: the value for `COc1ccc(C2Nc3cccc(O)c3C(=O)N2Cc2ccccc2)cc1` (stereo unspecified) was “inactive”; that for `COc1ccc(C2Nc3ccccc3C(=O)N2Cc2ccccc2)cc1COc1ccc(C#N)cc1` (stereo unspecified) was “inactive”. For the compound `COc1ccc(C2Nc3ccccc3C(=O)N2Cc2ccccc2)cc1CSc1ccc(NC(C)=O)cc1` (stereo unspecified), the Potency was 80 nM (active).

As to `O=C1c2ccccc2NC(c2ccccc2)N1Cc1ccco1` (stereo unspecified), the compound was called inactive. On to `COc1ccc(C2Nc3ccccc3C(=O)N2Cc2ccccc2)cc1COc1cccc(F)c1` (stereo unspecified), for which the compound was classed as inactive. For `COc1ccc(C2Nc3cccc(O)c3C(=O)N2Cc2ccccc2)cc1COc1ccc(NC(C)=O)cc1` (stereo unspecified), the Potency is 90 nM (active). As for `COCc1cc(C2Nc3ccccc3C(=O)N2Cc2ccccc2)ccc1OC` (stereo unspecified), the call was inactive. For the compound `COc1ccc(-c2nc3ccccc3c(=O)n2Cc2ccccc2)cc1COc1ccc(NC(C)=O)cc1`, the Potency was 960 nM (active).

For the compound `COc1ccc(C2Nc3cccc(NS(C)(=O)=O)c3C(=O)N2Cc2ccccc2)cc1COc1ccc(NC(C)=O)cc1` (stereo unspecified), the Potency was 980 nM (active). On the same count and under the same terms, the value for `CCCCN1C(=O)c2ccccc2NC1c1ccc(OC)c(COc2ccc(NC(C)=O)cc2)c1` (stereo unspecified) was 830 nM (active).
